Results with a measured potency or affinity are listed apart. The source made the active and inactive calls.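 Rule for the calls: active = fitted half-maximal dose no more than twice the top valid tested dose, for compounds that lower signal; inconclusive = fit invalid, or curve flat with activity between -70 and -30; inactive = potency past limit, curve flat within ±30, or signal increasing.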
biological target: NAD-dependent protein deacylase sirtuin-5, mitochondrial (Homo sapiens) (UniProt Q9NXA8); assay: SIRT5 deacylase inhibitors, dose response, biochemical, fluorescence imaging, cherry-pick, set 6 (AID 720597); details: Purified SirT5, succinyl-peptide-AMC/trypsin fluorescence; series mostly up to 15 µM;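 note: lower AMC signal can also come from blocking the trypsin step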
Sequence (Q9NXA8 whole entry, looked up): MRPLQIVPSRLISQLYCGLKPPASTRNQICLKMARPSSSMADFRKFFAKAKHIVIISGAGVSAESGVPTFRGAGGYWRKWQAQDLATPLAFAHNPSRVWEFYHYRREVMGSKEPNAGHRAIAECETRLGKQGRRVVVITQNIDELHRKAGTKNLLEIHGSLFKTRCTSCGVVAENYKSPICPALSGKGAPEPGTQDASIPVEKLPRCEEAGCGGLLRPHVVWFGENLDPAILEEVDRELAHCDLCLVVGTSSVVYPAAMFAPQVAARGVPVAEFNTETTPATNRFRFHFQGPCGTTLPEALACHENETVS

outcome, inactive:
COc1ccccc1-c1ccc2c(c1)O[C@@H](CN(C)S(=O)(=O)c1ccc(F)cc1)[C@@H](C)CN([C@@H](C)CO)S2(=O)=O
CCCN(C[C@H]1[C@H](c2ccccc2)[C@@H](CO)N1C(C)=O)C(=O)NC(C)C
C[C@H](CO)N1C[C@H](C)[C@@H](CN(C)C(=O)Cc2ccccc2)OCc2ccccc2-c2c(n(C)c3ccccc23)C1=O
CCC(=O)NC[C@H]1[C@@H](c2ccccc2)[C@H](CO)N1C(=O)C1CCC1
O=S(=O)(c1ccc(F)cc1)N1CCCCN2[C@@H](CO)[C@@H](c3ccc(C#CC4CCCC4)cc3)[C@@H]2C1
Cc1ccc(NC(=O)C2CC(=O)n3ncnc3N2)cc1 (stereo not given)
O=C(Nc1ccccc1)N1C[C@@H]2[C@H](c3ccccc31)[C@@H](CO)N2CC1CCCC1
COc1ccc(S(=O)(=O)N(C)C[C@H]2OCCCC[C@@H](C)Oc3ccc(NS(=O)(=O)c4ccc(C)cc4)cc3C(=O)N([C@@H](C)CO)C[C@@H]2C)cc1
COc1ccc(CN(C)C[C@@H]2Oc3ccc(NC(=O)CCC(F)(F)F)cc3C(=O)N([C@H](C)CO)C[C@H]2C)cc1
OC[C@@H]1[C@H](c2ccccc2)C2(CN(Cc3nccs3)C2)N1Cc1cccnc1
COc1ccc(S(=O)(=O)N(C)C[C@@H]2OCCCC[C@H](C)Oc3ccc(NS(=O)(=O)c4ccc(C)cc4)cc3C(=O)N([C@@H](C)CO)C[C@@H]2C)cc1
C[C@@H]1CN([C@@H](C)CO)C(=O)Cc2cc(NS(=O)(=O)c3ccc(Cl)cc3)ccc2O[C@@H]1CN(C)CC1CCCCC1
CCCN(C)C[C@@H]1Oc2cc(-c3ccccc3OC)ccc2S(=O)(=O)N([C@H](C)CO)C[C@@H]1C
C[C@H]1CN([C@@H](C)CO)C(=O)c2cccc(NC(=O)c3ccncc3)c2O[C@H]1CN(C)S(C)(=O)=O
COc1ccc(NC(=O)Nc2ccc3c(c2)C(=O)N([C@H](C)CO)C[C@H](C)[C@@H](CN(C)Cc2ccc(C(F)(F)F)cc2)O3)cc1
C[C@H](CO)N1C[C@H](C)[C@@H](CN(C)S(=O)(=O)c2ccccc2)Oc2ccc(NC(=O)Nc3ccc(C(F)(F)F)cc3)cc2CC1=O
C[C@@H]1CN([C@@H](C)CO)C(=O)c2cc(NC(=O)Nc3ccc(F)cc3)ccc2O[C@@H]1CN(C)S(=O)(=O)c1ccc(Cl)cc1
C[C@@H]1CCCCO[C@@H](CN(C)CC2CCCCC2)[C@@H](C)CN([C@@H](C)CO)C(=O)c2cc(NS(=O)(=O)c3ccc(F)cc3)ccc2O1
C[C@@H]1CN([C@@H](C)CO)C(=O)c2cc(-c3cccc(F)c3)cnc2O[C@H]1CN(C)C(=O)Nc1cc(F)ccc1F
C[C@@H]1CCCCO[C@@H](CN(C)C(=O)Cc2ccccc2)[C@@H](C)CN([C@@H](C)CO)C(=O)c2cc(NC(=O)Nc3ccc(F)cc3)ccc2O1
C[C@@H]1CN([C@@H](C)CO)S(=O)(=O)c2ccc(C#CC3CC3)cc2O[C@H]1CN(C)Cc1ccccc1F
O=C(c1cccnc1)N1CCCCN2[C@H](CO)[C@@H](c3ccc(C#Cc4ccccn4)cc3)[C@@H]2C1
CCCC(=O)Nc1ccc2c(c1)OC[C@@H](C)N(Cc1ccccc1)C[C@H](C)[C@@H](OC)CN(C)C2=O
C[C@H]1CN([C@@H](C)CO)C(=O)Cc2cc(NC(=O)Nc3ccc(F)cc3)ccc2O[C@@H]1CN(C)C
O=C(NC1CCCCC1)[C@@H]1[C@@H](CO)[C@@H]2Cn3c(cccc3=O)[C@H]1N2CC1CCCCC1
Cc1noc(C)c1S(=O)(=O)N(C)C[C@@H]1OCCCC[C@@H](C)Oc2ccc(NC(=O)Nc3cccc4ccccc34)cc2C(=O)N([C@H](C)CO)C[C@@H]1C
CO[C@H]1CN(C)C(=O)c2ccc(NC(C)=O)cc2OC[C@H](C)N(Cc2nccs2)C[C@@H]1C
C[C@@H]1CN([C@@H](C)CO)C(=O)Cc2cc(NC(=O)Nc3ccccc3)ccc2O[C@H]1CN(C)S(=O)(=O)c1ccc(F)cc1
O=C(CCN1CCCCC1)N[C@@H]1CC[C@@H](CC(=O)N2CCC(Cc3ccccc3)CC2)O[C@H]1CO
C[C@@H]1CCCCO[C@@H](CN(C)C(=O)Nc2ccc(C(F)(F)F)cc2)[C@H](C)CN([C@H](C)CO)C(=O)c2cc(NS(=O)(=O)c3ccc(Cl)cc3)ccc2O1
COc1ccc(NC(=O)Nc2ccc3c(c2)C(=O)N([C@H](C)CO)C[C@H](C)[C@@H](CN(C)S(=O)(=O)c2cccs2)OCCCC[C@@H](C)O3)cc1
COCC(=O)NC[C@H]1N[C@H](CO)[C@@H]1c1ccc(C2=CCCCC2)cc1
C[C@H]1CN([C@@H](C)CO)S(=O)(=O)c2ccc(C#CC3CCCC3)cc2O[C@@H]1CN(C)C(=O)Nc1cc(F)ccc1F
COc1ccc(S(=O)(=O)N2CCCCN3[C@H](CO)[C@H](c4ccc(C#CC(C)C)cc4)[C@H]3C2)cc1
C[C@@H]1CN([C@@H](C)CO)C(=O)c2c(c3ccccc3n2C)-c2ccccc2CO[C@@H]1CN(C)Cc1cccc2c1OCCCO2
Cn1cnc(CCNC(=O)C[C@@H]2CC[C@@H]3[C@H](COC[C@@H](O)CN3C(=O)Nc3ccc(Cl)cc3)O2)c1
Cc1ccc(S(=O)(=O)Nc2ccc3c(c2)C(=O)N([C@H](C)CO)C[C@@H](C)[C@H](CN(C)Cc2ccc(Cl)c(Cl)c2)OCCCC[C@H](C)O3)cc1
C[C@@H]1CN([C@@H](C)CO)S(=O)(=O)c2ccc(C#C[C@@H](C)O)cc2O[C@H]1CN(C)Cc1ccc(-c2ccccc2)cc1
C[C@@H]1CN([C@@H](C)CO)S(=O)(=O)c2ccc(C#Cc3ccc(F)cc3)cc2O[C@H]1CN(C)S(=O)(=O)c1ccc(F)cc1
Cc1ccccc1-c1ccc2c(c1)O[C@@H](CN(C)C(=O)Nc1ccc(F)cc1)[C@@H](C)CN([C@@H](C)CO)S2(=O)=O

Source: PubChem BioAssay AID720597 (Broad Institute, 2013)
